# CFTR F508del cor: correctors of CFTR F508del function in bronchial epithelial cells. activity (quench increase), % at 7.58 µM. CFBE cells, YFP halide quenching; stimulated with forskolin plus potentiator P3; % fluorescence drop versus neutral controls. 0.36% of 350,000 active. AID 720511;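 active = mean added fluorescence quench of at least 8% versus neutral control, with both replicates also reaching 8%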;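 also: cells transiently co-express mutant CFTR-F508del with the halide-sensitive YFP; corrector assay measuring rescue of mutant channel to the surface after 24 h compound exposure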
# Glyco luc inh: N-linked glycosylation inhibition; D54 ERlucT glycosylation luciferase reporter, 24 h; percent of 100 nM tunicamycin response; reporter increase, % at 12.5 µM; 0.23% of 360,000 active;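 active = mean luciferase reporter signal, scaled so untreated is 0 and the glycosylation-blocking control 100, at or above a set limit in every replicate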;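 also: luciferase carries N-glycosylation sites so blocking glycosylation raises the light; 0% = median of neutral control wells and 100% = median of 100 nM tunicamycin wells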
# RAD52 anneal inh: RAD52 (human) annealing inhibition; recombinant RAD52 DNA annealing, FRET fluorescence; inhibition, % at 18.7 µM; 0.46% of 360,000 active; AID 651710;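 active = every replicate showing at least 50% inhibition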
# RAD54 branch: blocks human RAD54 Holliday junction branch migration | Q92698 | FAM/BHQ fluorescence | inhibition, % at 10.4 µM | 0.14% of 360,000 active | AID 602329;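 active = mean normalized replicate activity at least 40 and at least half of replicates scoring 40 or more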;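 also: 0% = median of neutral control wells and 100% = median of positive control wells; inhibitors cause a drop in the FAM fluorescence signal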
# dFosB act: activators of mouse delta FosB homodimer | purified delta FosB, TAMRA-CDK5 oligo fluorescence polarization; percent of positive-control signal above neutral wells | 0.99% of 340,000 active | activation, % at 25 µM;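 active = mean activation above about 17%, with every replicate also reaching it, limit read from the data, passing the limit was not always enough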
# PvdQ inh: P. aeruginosa PvdQ acylase inhibition; purified PvdQ acylase, fluorescence plate reader; inhibition, % at 10 µM; 0.063% of 340,000 active; in the data active = inhibition above about 30%, passing the limit was not always enough;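 also: 0% = vehicle neutral wells and 100% = reference inhibitor wells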
# Numbers without * were called inactive; i = inactive; . = no result given; ! = a repeat was not active. Compounds with a hit are over-represented: about 1.5% of the library has one in this group of screens.
SMILES,CFTR F508del cor,Glyco luc inh,RAD52 anneal inh,RAD54 branch,dFosB act,PvdQ inh
C[C@@H]1CN([C@H](C)CO)S(=O)(=O)c2ccc(-c3cncnc3)cc2O[C@@H]1CN(C)C(=O)c1ccc2c(c1)OCO2,0,.,16,6,.,.
CS(=O)(=O)Nc1ccc2c(c1)[C@@H]1C[C@@H](CC(=O)NC3CCCCC3)O[C@H](CO)[C@@H]1O2,-2,.,-2,-2,.,.
COc1ccc(S(=O)(=O)N2CCOCC2)cc1NC(=O)CSc1ccccc1,4,-2,-11,-1,-8,-16
C/C=C/c1ccc([C@H]2[C@@H](CNC(=O)CC)N(C(=O)COC)[C@H]2CO)cc1,14*,.,-11,1,.,.
CN(C)c1ccc(/C=C2/C[N+](C)(C)C/C(=C/c3ccc(N(C)C)cc3)C2=O)cc1,0,6,-125,.,22*,7
CO[C@@H]1CN(C)C(=O)c2cc(NS(=O)(=O)CC(F)(F)F)ccc2OC[C@H](C)N(C(=O)c2ccc3c(c2)OCO3)C[C@@H]1C,-1,.,-8,-5,.,.
C#C[C@]1(O)CC[C@H]2[C@@H]3CCc4cc(OC)ccc4[C@H]3CC[C@@]21C,8.4*,1,-3,1,0,-7
CN(C)C(=O)C[C@@H]1C[C@H]2c3cc(NS(=O)(=O)c4ccccc4)ccc3O[C@H]2[C@H](CO)O1,1,.,-2,-2,.,.
N#CC(c1ccc(F)cc1)c1ccc(C(=O)c2ccccc2)cc1 (stereo unspecified),.,-6,.,0,-8,48*
COc1ccc(S(=O)(=O)N(C)C[C@@H]2Oc3ccc(NC(=O)NC(C)C)cc3C(=O)N([C@H](C)CO)C[C@@H]2C)cc1,1,.,.,.,.,.
COc1ccc2c(c1)CC[C@@H]1[C@@H]2CC[C@]2(C)[C@@H](C(=O)O)C[C@@H]12,1,1,-21,2,-2,-19
C[C@H]1CN([C@@H](C)CO)C(=O)c2cc(-c3cccc(F)c3)cnc2O[C@H]1CN(C)Cc1cccnc1,-3,.,6,3,.,.
CCOc1ccc(-c2c(C(=O)N/N=C/c3ccc(C)cc3)nnn2-c2nonc2N)cc1,.,3,-8,.,34*,-6
CCOc1ccc(NC(=O)CN(c2ccc([N+](=O)[O-])cc2)S(=O)(=O)c2ccccc2)cc1,15*,7,-14,.,5,-6
C/C=C/c1ccc([C@@H]2[C@@H](CO)N(C(C)=O)C23CN(C(=O)NC2CCCCC2)C3)cc1,-1,.,-11,.,.,.
N#Cc1ccc(-c2ccc(C3[C@@H]4CN(C(=O)C5CCC5)C[C@H]3N4)cc2)cc1 (stereo partly specified),10*!,.,25,.,.,.
O=C(c1cc(-c2ccccc2Cl)nc2ccccc12)N1CCN(c2ccccc2O)CC1,3,-1,-3,.,-9,-14
CCN(CC)C1=CC2=CC(=C(C#N)C#N)CCC2CC1 (stereo unspecified),40*,3,i,.,-1,-1
CO[C@H]1CN(C)C(=O)c2cc(NC(=O)CC(F)(F)F)ccc2OC[C@@H](C)NC[C@H]1C,-3,.,-177,.,.,.
CC#CCN1c2ccccc2[C@]23C[C@@H](C(=O)OC)N(C(=O)c4cc(C)oc4C)C2=NC(C(=O)OC)=C(C(=O)OC)[C@H]13,6,33*,-22,-7,-9,-11
COc1ccc(-c2ccc(OC)cc2)cc1,.,2,.,-8,0,52*
C[C@@H]1CN([C@H](C)CO)C(=O)c2cc(C#CCN(C)C)cnc2O[C@H]1CN(C)Cc1ccccn1,2,.,-24,6,.,.
COc1ccc(CNC(=O)C[C@H]2C[C@@H]3c4cc(NS(=O)(=O)c5ccc(F)cc5)ccc4O[C@@H]3[C@H](CO)O2)cc1,0,.,1,-2,.,.
CCN(CC)C(=O)CCCOc1ccc(Cl)cc1Cl,.,-2,.,.,-3,-6
CC(=O)Nc1ccc(NC(=O)CN(c2ccc([N+](=O)[O-])cc2)S(=O)(=O)c2ccccc2)cc1,-1,-1,-13,5,-6,-8
SMILES,CFTR F508del cor,Glyco luc inh,RAD52 anneal inh,RAD54 branch,dFosB act,PvdQ inh
O=S1(=O)c2ccc(Br)cc2N2CCC[C@H]2CN1Cc1ccccc1,9.5*,6,-12,-8,1,1
C=CCN1C(=O)[C@]2(O[C@H](CCn3cc(CCO)nn3)[C@@H]([Si](C)(C)c3ccc(OC)cc3)[C@@H]2C)c2cc(N3C(=O)c4cccc5cccc3c45)ccc21,-1,.,-5,-4,.,.
CCCCCCCCCCCCCCCC[n+]1ccc(/C=N/O)cc1,.,87*,88*,.,38*,-68
C[C@@H]1CN([C@H](C)CO)C(=O)c2cc(NC(=O)CCC(F)(F)F)ccc2O[C@@H](C)CCCCO[C@@H]1CN(C)S(=O)(=O)c1cn(C)cn1,0,.,-10,-6,.,.
O=S1(=O)c2ccc(Br)cc2N2CCC[C@@H]2CN1Cc1ccc(Cl)cc1,0,-3,-5,-1,-10,-8
Cc1noc(C)c1NC(=O)N(C)C[C@@H]1OCCCC[C@@H](C)Oc2ccc(NS(=O)(=O)c3ccc(Cl)cc3)cc2C(=O)N([C@H](C)CO)C[C@@H]1C,-1,.,4,0,.,.
N#C/C(=C(/O)c1ccc(Br)s1)c1nc2ccccc2[nH]1,10.0*,2,-47,-4,13,-6
N#Cc1cccc(-c2ccc(C3[C@@H]4CN(C(=O)Nc5ccccc5)C[C@H]3N4)cc2)c1 (stereo partly specified),1,.,3,.,.,.
CCCCNC(=O)C(=O)Nc1ccc2c(c1)N(S(=O)(=O)c1cccs1)CCC2,11*,14,0,-5,.,.
C#CCN(C)CCCOc1ccc(Cl)cc1Cl,8.9*,-1,-1,12,7,2
Cc1ccc2nc(Cl)c(/C=C/C(=O)c3ccco3)cc2c1,0,42*,-16,.,-12,-10
Cc1noc(C)c1COc1ccc(C(=O)N2CCN(S(=O)(=O)c3ccc(Cl)cc3)CC2)cc1,-1,1,-3,.,-9,-16
COc1ccc(C(=O)/C=C/c2ccc(OC)c(O)c2)c(F)c1,.,55*,.,-6,-10,-4
Cc1noc(C)c1NC(=O)Nc1ccc2c(c1)C(=O)N([C@@H](C)CO)C[C@H](C)[C@@H](CN(C)S(=O)(=O)c1c(C)noc1C)OCCCC[C@@H](C)O2,1,.,-16,0,.,.
CC(C)NC(=O)N(C)C[C@@H]1OCCCC[C@H](C)Oc2ccc(NS(=O)(=O)c3cn(C)cn3)cc2C(=O)N([C@H](C)CO)C[C@@H]1C,0,.,2,3,.,.
CN(Cc1c(C(=O)N/N=C/c2ccc(O)cc2)nnn1-c1nonc1N)C1CCCCC1,-3,7,-9,2,29*,2
CN1CCCCN2[C@@H](CO)[C@@H](c3ccc(C#Cc4ccccc4F)cc3)[C@@H]2C1,1,.,71*,11,.,.
N#CC(c1ccccc1)c1ccc(C(=O)c2ccc(F)cc2)cc1 (stereo unspecified),.,-8,.,.,8,1
CCCC#Cc1cnc2c(c1)C(=O)N([C@H](C)CO)C[C@H](C)[C@H](CN(C)C(=O)C1CCCCC1)O2,2,.,.,.,.,.
CC(=O)N1CCCCN2[C@H](CO)[C@@H](c3ccc(C#Cc4ccccc4F)cc3)[C@H]2C1,2,.,12,2,.,.
O=C(CCNS(=O)(=O)c1cccc(C(F)(F)F)c1)NC1CC1,16*,0,-3,-4,3,-6
COc1ccc2c3c([nH]c2c1)[C@@H](CO)N(Cc1ccccn1)CC31CCN(C(C)=O)CC1,-1,.,-164,.,.,.
CC(C)C(C(=O)OCC(=O)c1ccc2c(c1)NC(=O)CO2)N1C(=O)c2ccccc2C1=O (stereo unspecified),.,0,.,7,23*,8

# Screens as filed in PubChem.
